From PubChem BioAssay come the findings set out here.

Usually inhibition stands for the change of the read-out against control, counted positive when it falls.

Test [1] is described as follows: inhibitors of TNFa-induced NFkB p65 translocation, primary screen, imaging, HUVEC, MLSMR starter and 10KST1 sets (AID 438;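 active means inhibition above 20% together with a positive visual image hit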;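 further: compound added about 3h40 before a 20 min TNFalpha stimulation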;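 on inhibition: signal is the nuclear over cytoplasmic p65 intensity ratio per well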). The conditions noted are these: HUVEC TNFa-induced p65 nuclear translocation; cell count: measured here: nuclei count (cytotoxicity indicator), at 2.08 µM; inhibition: at 2 µM, stronger effect = higher value, 0% TNFa-plus-vehicle, 100% no-TNFa wells.
The nature of test [2]: reduction of polyQ htt aggregates in cells – imaging, exon1htt(103Q)mCFP cells, high-content imaging, primary screen (AID 483;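 active means visual image review flags a hit and inhibition of aggregation exceeds 20%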;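 further: compound exposure lasted 3 days before fixation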;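 on nuclei count: percent of the per-plate median nuclei count of sample wells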). The following applies: exon1htt(103Q)mCFP cell line, aggregate imaging, at 2 µM; inhibition of aggregation: stronger effect = higher value; nuclei count: measured here: cell count, toxicity.
The nature of test [3]: endothelial E-selectin expression blockers – imaging, HUVEC, immunofluorescence, MLSMR starter and 10KST1 sets, primary screen (AID 487;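 active means visually confirmed hit in the image check and inhibition above 20%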;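 on inhibition: signal is fraction of cell area covered by stained E-selectin grains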;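 on nuclei count: 100% = median nuclei count of all wells on the same plate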). The conditions noted are these: HUVEC TNFalpha-induced E-selectin immunofluorescence imaging, at 2 µM; inhibition: stronger effect = higher value; nuclei count: measured here: cell number, toxicity.
For test [4], the target named is Voltage-gated potassium channel subunit beta-2 (Rattus norvegicus) (UniProt P62483). The experiment in a line: inhibitors of rat Kvbeta2 reductase activity – biochemical, NADPH fluorescence, primary screen (AID 622;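 active means fluorescence slope higher than the sample average by over 3 SD, cut at about -0.22 in these data, passing the limit was not always enough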;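 further: slope of raw intensity against log time taken from 70 to 1610 s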). The following applies: recombinant KvBeta, 4-cyanobenzaldehyde reduction, at 10 µM, stronger effect = higher value.
For test [5] the target is unchanged. The experiment in a line: enhancers of rat Kvbeta2 NADPH turnover – biochemical, NADPH fluorescence, primary screen (AID 623;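 active means NADPH fluorescence slope more negative than the mean of all samples by about 3 SD, 99.7% confidence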;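 further: fluorescence intensity change per second fitted from 20 to 320 s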). The following applies: Recombinant KvBeta, NADPH fluorescence decrease slope, 10 min; at 10 µM; stronger effect = lower value.
Test [6] addresses Alpha-2C adrenergic receptor (Homo sapiens) (UniProt P18825). The experiment in a line: compounds altering alpha2C-coupled GIRK flux – cell-based, HEK293 alpha2C/GIRK1/2, thallium flux, primary screen (AID 624).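 Further: slope of fluorescence ratio to pre-addition baseline per second over 15 to 24 s.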 The conditions noted are these: thallium flux BTC fluorescence, at 10 µM, actives lie on both sides.
Test [7] is described as follows: blockers of RIG-like receptor reporter activation – cell-based, Sendai virus stimulus, luciferase, 10K MLSCN set, TLR/RLR signaling modifier project, primary screen (AID 602276;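 active means inhibition at or above 50% at 10 µM; inactive means inhibition below 50%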;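 further: firefly luciferase from ISG56 promoter only with Renilla not read in this screen; 0% = Sendai virus plus DMSO and 100% = medium plus DMSO without virus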). The following applies: HEK293 RL24 IRF3 luciferase reporter, at 10 µM, stronger effect = higher value. (In general: Reporter assays use an easily measured gene product as a stand-in for the process of interest.)

Test [8] is described as follows: TLR3 IRF3 reporter activation blockers – cell-based, poly I:C stimulus, luciferase, 10K MLSCN set, primary screen (AID 602277;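 active means inhibition of the reporter signal at or above 50%; inactive means inhibition below 50%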). The conditions noted are these: HEK293-TLR3 RL24 IRF3 luciferase reporter, at 10 µM, stronger effect = higher value.

Structures are written as SMILES. Activity calls are given as the source filed them.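 How the source made its calls, unless noted: active means fluorescence slope after compound addition differing from the mean of all screened samples at 99.7% confidence, in either direction; inactive means the rest.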

Chain of Voltage-gated potassium channel subunit beta-2 (Rattus norvegicus) (P62483 whole entry, looked up): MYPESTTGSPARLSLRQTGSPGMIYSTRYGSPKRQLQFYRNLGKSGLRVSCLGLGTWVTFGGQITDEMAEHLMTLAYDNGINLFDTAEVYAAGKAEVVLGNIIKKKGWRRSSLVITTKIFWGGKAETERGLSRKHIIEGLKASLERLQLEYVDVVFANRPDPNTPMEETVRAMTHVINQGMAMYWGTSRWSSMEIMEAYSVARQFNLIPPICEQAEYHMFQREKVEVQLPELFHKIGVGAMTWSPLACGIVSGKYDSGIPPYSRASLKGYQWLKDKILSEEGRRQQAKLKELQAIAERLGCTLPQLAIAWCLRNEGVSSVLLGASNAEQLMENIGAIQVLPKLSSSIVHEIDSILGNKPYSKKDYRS
Chain of Alpha-2C adrenergic receptor (Homo sapiens) (P18825 whole entry, looked up): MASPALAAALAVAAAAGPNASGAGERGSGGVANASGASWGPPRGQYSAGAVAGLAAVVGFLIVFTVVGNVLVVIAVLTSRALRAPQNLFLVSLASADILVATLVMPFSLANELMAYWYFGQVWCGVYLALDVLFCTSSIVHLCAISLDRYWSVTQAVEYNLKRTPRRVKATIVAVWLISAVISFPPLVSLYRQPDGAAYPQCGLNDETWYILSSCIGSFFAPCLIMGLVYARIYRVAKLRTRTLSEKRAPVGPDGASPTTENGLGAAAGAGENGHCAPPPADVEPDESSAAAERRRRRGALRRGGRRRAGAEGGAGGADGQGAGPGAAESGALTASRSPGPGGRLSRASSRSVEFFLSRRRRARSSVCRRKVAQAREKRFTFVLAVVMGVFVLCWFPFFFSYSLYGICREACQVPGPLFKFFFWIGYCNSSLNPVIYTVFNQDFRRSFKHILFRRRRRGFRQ

As for `COC(=O)CCC(=O)Nc1ccc(OC)cc1`, the cell count in test [1] came to 418. For the same molecule, the inhibition in test [1] is 0% (inactive); in test [3], 31.8% (inactive); in test [7], 8.73% (inactive); in test [8], 19.4% (inactive). In test [2], the inhibition of aggregation is -15.3% (inactive). The nuclei count amounted to 108% in test [2] and 101% in test [3]. The fluorescence slope in test [4] is -0.51 (inactive). Further, in test [5], the NADPH fluorescence slope was -5.9e-05 (inactive). Besides, the slope in test [6] is 0.00654 (inactive).
Regarding `CC(C)(C)c1ccc2c(c1)OCC(C(=O)O)O2` (centres undefined), the cell count in test [1] was found to be 448. For the same molecule, the inhibition is 2% (inactive) in test [1], 14.6% (inactive) in test [3], -8.63% (inactive) in test [7] and 4.32% (inactive) in test [8]. Also, the inhibition of aggregation in test [2] was -7.2% (inactive). Besides, the nuclei count in test [2] is 110%; in test [3] it was 90.7%. The fluorescence slope in test [4] was -0.547 (inactive). In test [5], the NADPH fluorescence slope is 5.5e-05 (inactive). Besides, the slope in test [6] is 0.00589 (inactive).
Take `CCOC(=O)N1CCN(c2nc(-c3ccc(Cl)cc3)cs2)CC1`: the cell count in test [1] worked out at 256. Further, the inhibition in test [1] is 7.4% (inactive); in test [3], -94.3% (inactive); in test [7] it was -3.5% (inactive); in test [8], -38.7% (inactive). Further, the inhibition of aggregation in test [2] is 7.8% (inactive). Also, the nuclei count was 80.8% in test [2] and 113% in test [3]. In addition, the fluorescence slope in test [4] is -0.35 (inactive). The NADPH fluorescence slope in test [5] is -3.8e-05 (inactive). Besides, the slope in test [6] was 0.00625 (inactive).
For the molecule `CCC(=O)N1CCN(c2nc(-c3ccccc3)c3c(c2C#N)CCCC3)CC1`, the cell count in test [1] turned out to be 501. Besides, the inhibition was 6.3% (inactive) in test [1], -27.6% (inactive) in test [3], 13.4% (inactive) in test [7] and 44.4% (inactive) in test [8]. Moreover, the inhibition of aggregation in test [2] is 0.7% (inactive). For the same molecule, the nuclei count stood at 98.3% in test [2] and 108% in test [3]. The fluorescence slope in test [4] was -0.317 (inactive). For the same molecule, in test [5], the NADPH fluorescence slope was -8.2e-07 (inactive). The slope in test [6] is 0.00519 (inactive).
As for `Cc1ccc2c(c1)CCCN2C(=O)C1CCCO1` (centres undefined), the cell count in test [1] is 354. The inhibition in test [1] is -6.4% (inactive); in test [3] it was -84.4% (inactive); in test [7], 10.7% (inactive); in test [8] it was 17.6% (inactive). Further, the inhibition of aggregation in test [2] is 7.6% (inactive). Also, the values for the nuclei count in test [2] and in test [3] were 95% and 86.9%, respectively. Besides, the fluorescence slope in test [4] is -0.417 (inactive). Further, the NADPH fluorescence slope in test [5] is -4e-05 (inactive). Also, the slope in test [6] is 0.00423 (inactive).
Turning to `Cn1c(=O)oc2cc(S(=O)(=O)NC3CCN(Cc4ccccc4)CC3)ccc21`, in test [1], the cell count came out at 621. Besides, the inhibition in test [1] is -6.3% (inactive); in test [3], -37.9% (inactive); in test [7] it was 10.4% (inactive); in test [8], 33.8% (inactive). The inhibition of aggregation in test [2] is 59.7% (active). Further, the nuclei count worked out at 70.5% in test [2] and 99.7% in test [3]. Further, the fluorescence slope in test [4] was -0.57 (inactive). In addition, the NADPH fluorescence slope in test [5] was 1.4e-06 (inactive). Also, the slope in test [6] was 0.0068 (inactive).
On to `O=C(NCc1cccs1)C1CC(c2ccccc2O)=NO1` (centres undefined), for which the cell count in test [1] is 347. Moreover, the inhibition was 1.7% (inactive) in test [1], -122% (inactive) in test [3], 12.7% (inactive) in test [7] and 67.7% (active) in test [8]. The inhibition of aggregation in test [2] was -11.8% (inactive). In addition, the results for the nuclei count in test [2] and in test [3] were 104% and 108%, respectively. Moreover, the fluorescence slope in test [4] was -0.601 (inactive). The NADPH fluorescence slope in test [5] was -2.2e-05 (inactive). Besides, in test [6], the slope is 0.00342 (inactive).
For the molecule `COc1ccc(C)cc1NC(=O)CCN1CCCC1`, the cell count in test [1] amounted to 257. Also, the inhibition in test [1] was -1.2% (inactive); in test [3] it was 6.5% (inactive); in test [7], 15.3% (inactive); in test [8], 16.2% (inactive). Besides, the inhibition of aggregation in test [2] is 7.8% (inactive). Moreover, the nuclei count came out at 87.6% in test [2] and 109% in test [3]. In addition, the fluorescence slope in test [4] was -0.442 (inactive). In test [5], the NADPH fluorescence slope is -3.8e-06 (inactive). The slope in test [6] was 0.00559 (inactive).
Consider `O=C(c1ccc(=O)[nH]c1)N(Cc1ccco1)C1(C(=O)NC2CCCC2)CCCCC1`, for which the cell count in test [1] is 296. Also, the inhibition in test [1] was -7.1% (inactive); in test [3], -73.8% (inactive); in test [7] it was -75.5% (inactive); in test [8], 96.9% (active). Besides, the inhibition of aggregation in test [2] was 42.7% (active). For the same molecule, the nuclei count in test [2] worked out at 85.1%; in test [3], 104%. Also, the fluorescence slope in test [4] was -0.529 (inactive). Also, the NADPH fluorescence slope in test [5] is -8.3e-05 (inactive). The slope in test [6] is 0.00538 (inactive).
Turning to `O=c1c2nnn(Cc3ccc(Cl)cc3)c2ncn1Cc1ccc(F)cc1`, the cell count in test [1] was determined as 608. In addition, the inhibition is -7.9% (inactive) in test [1], -19.2% (inactive) in test [3], 13.6% (inactive) in test [7] and 20.6% (inactive) in test [8]. The inhibition of aggregation in test [2] is -10.3% (inactive). Also, the nuclei count came to 130% in test [2] and 111% in test [3]. Further, the fluorescence slope in test [4] was -0.539 (inactive). The NADPH fluorescence slope in test [5] was -6.1e-05 (inactive). The slope in test [6] is 0.00552 (inactive).
For `Cc1cc(C)n(-c2ccc(N3CCOCC3)nn2)n1`, in test [1], the cell count was determined as 610. For the same molecule, the inhibition in test [1] is -5.2% (inactive); in test [3] it was -27.5% (inactive); in test [7], -5.9% (inactive); in test [8] it was -11.9% (inactive). For the same molecule, in test [2], the inhibition of aggregation is -8.5% (inactive). Besides, the nuclei count in test [2] amounted to 100%; in test [3], 120%. The fluorescence slope in test [4] is -0.4 (inactive). Besides, in test [5], the NADPH fluorescence slope is -7.8e-06 (inactive). In addition, the slope in test [6] was 0.0039 (inactive).
With `CCOc1ccc(OCC)c(NS(=O)(=O)c2ccc3c(c2)n(C)c(=O)c(=O)n3C)c1`, the cell count in test [1] was determined as 291. Moreover, the inhibition in test [1] was -2.4% (inactive); in test [3], -27.6% (inactive); in test [7], 10.9% (inactive); in test [8], 13% (inactive). In addition, the inhibition of aggregation in test [2] is 0.8% (inactive). In addition, the nuclei count in test [2] came out at 109%; in test [3] it was 107%. In addition, the fluorescence slope in test [4] was -0.432 (inactive). For the same molecule, in test [5], the NADPH fluorescence slope is -4.6e-05 (inactive). In addition, the slope in test [6] is 0.00533 (inactive).
For the molecule `O=C(C1=C(O)C(=O)N(Cc2ccccc2)C1c1ccncc1)c1ccco1` (centres undefined), the cell count in test [1] worked out at 382. Besides, the inhibition in test [1] was 8.3% (inactive); in test [3] it was -216% (inactive); in test [7], -5.31% (inactive); in test [8], 2.12% (inactive). In addition, the inhibition of aggregation in test [2] is -3.4% (inactive). The results for the nuclei count in test [2] and in test [3] were 116% and 143%, respectively. Besides, in test [4], the fluorescence slope was -0.192 (inactive). For the same molecule, the NADPH fluorescence slope in test [5] is 2.5e-06 (inactive). Moreover, the slope in test [6] was 0.0062 (inactive).
Turning to `COc1ccc(C(=O)CN2C(=O)NC3(CCCc4ccccc43)C2=O)cc1OC` (centres undefined), in test [1], the cell count was determined as 412. In addition, the inhibition is -9% (inactive) in test [1], 35.3% (inactive) in test [3], 15.1% (inactive) in test [7] and 13.4% (inactive) in test [8]. Also, in test [2], the inhibition of aggregation was 2.7% (inactive). For the same molecule, the nuclei count was 94.1% in test [2] and 87.2% in test [3]. The fluorescence slope in test [4] was -0.51 (inactive). Further, the NADPH fluorescence slope in test [5] was -2.4e-05 (inactive). The slope in test [6] is 0.00564 (inactive).
